In paper PMC11006913 one finds binding signal data, which are given here for twelve sequences.

Changes are numbered by the printed parent chain.

Common to all, as to experiment: PBM; 200 nM protein, PBS
Common to all, as to settings: dsDNA, one strand shown

The target in assay [1] is HESX1 (Homo sapiens, UniProt Q9UBX0 95-180, R165K).
The target of assay [2] is HESX1 (Homo sapiens, UniProt Q9UBX0 95-180).
The target of assay [3] is HESX1 (Homo sapiens, UniProt Q9UBX0 95-180, R109Q).
Assay [4] deals with HESX1 (Homo sapiens, UniProt Q9UBX0 95-180, P111T).
Sequence of HESX1 (Homo sapiens, UniProt Q9UBX0 95-180, P111T) (Q9UBX0 95-180 P111T): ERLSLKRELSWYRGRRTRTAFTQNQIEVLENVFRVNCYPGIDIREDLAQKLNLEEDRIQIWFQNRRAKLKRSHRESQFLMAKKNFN
The target in assay [5] is T1, NKX2-6 (Homo sapiens, UniProt A6NCS4 118-204, R150C).
T1 sequence: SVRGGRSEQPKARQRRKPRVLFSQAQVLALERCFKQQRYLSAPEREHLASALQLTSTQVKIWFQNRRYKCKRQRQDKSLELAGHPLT

The target of assay [6] is HESX1 (Homo sapiens, UniProt Q9UBX0 95-180, F115L).
Sequence of HESX1 (Homo sapiens, UniProt Q9UBX0 95-180, F115L) (Q9UBX0 95-180 F115L): as the sequence (Q9UBX0 95-180 P111T) above, with T17P, F21L counted along it
Assay [7] has as its target T2, NKX2-6 (Homo sapiens, UniProt A6NCS4 118-204).
T2 sequence: T1 sequence with C33R

Assay [8] has as its target T3, NKX2-6 (Homo sapiens, UniProt A6NCS4 118-204, F151L).
T3 sequence: T1 sequence with C33R, F34L

For assay [9], the target named is PROP1 (Homo sapiens, UniProt O75360 56-141).
Sequence of PROP1 (Homo sapiens, UniProt O75360 56-141) (O75360 56-141): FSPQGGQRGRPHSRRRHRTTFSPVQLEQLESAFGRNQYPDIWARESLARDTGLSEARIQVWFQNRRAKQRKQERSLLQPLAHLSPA
The target of assay [10] is PROP1 (Homo sapiens, UniProt O75360 56-141, R99H).
Sequence of PROP1 (Homo sapiens, UniProt O75360 56-141, R99H) (O75360 56-141 R99H): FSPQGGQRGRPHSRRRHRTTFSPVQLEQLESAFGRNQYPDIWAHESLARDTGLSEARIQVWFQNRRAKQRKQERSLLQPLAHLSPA
Assay [11] deals with PROP1 (Homo sapiens, UniProt O75360 56-141, F88S).
Sequence of PROP1 (Homo sapiens, UniProt O75360 56-141, F88S) (O75360 56-141 F88S): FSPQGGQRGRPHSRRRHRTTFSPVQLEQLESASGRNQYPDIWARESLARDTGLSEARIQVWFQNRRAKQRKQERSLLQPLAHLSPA
Assay [12] deals with ALX3 (Homo sapiens, UniProt O95076 139-225, N203Q).
Sequence of ALX3 (Homo sapiens, UniProt O95076 139-225, N203Q) (O95076 139-225 N203Q): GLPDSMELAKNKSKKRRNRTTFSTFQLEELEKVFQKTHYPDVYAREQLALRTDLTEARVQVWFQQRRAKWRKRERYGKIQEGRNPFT
Assay [13] addresses ALX3 (Homo sapiens, UniProt O95076 139-225).
Assay [14] has as its target ALX3 (Homo sapiens, UniProt O95076 139-225, L168Q).
Assay [15] concerns the target ALX3 (Homo sapiens, UniProt O95076 139-225, L168V).
Assay [16] addresses ALX3 (Homo sapiens, UniProt O95076 139-225, N203S).
Assay [17] has as its target VAX1 (Homo sapiens, UniProt Q5SQQ9 86-172).
Assay [18] deals with VAX1 (Homo sapiens, UniProt Q5SQQ9 86-172, T142I).
Sequence of VAX1 (Homo sapiens, UniProt Q5SQQ9 86-172, T142I) (Q5SQQ9 86-172 T142I): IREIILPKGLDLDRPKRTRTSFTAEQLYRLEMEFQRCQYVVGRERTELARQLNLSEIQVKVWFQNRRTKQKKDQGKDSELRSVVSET
Assay [19] concerns the target VAX1 (Homo sapiens, UniProt Q5SQQ9 86-172, K157R).

Sequence of HESX1 (Homo sapiens, UniProt Q9UBX0 95-180, R165K) (Q9UBX0 95-180 R165K): as the sequence (Q9UBX0 95-180 P111T) above, with T17P, R71K counted along it
Sequence of HESX1 (Homo sapiens, UniProt Q9UBX0 95-180) (Q9UBX0 95-180): as the sequence (Q9UBX0 95-180 P111T) above, with T17P counted along it
Sequence of HESX1 (Homo sapiens, UniProt Q9UBX0 95-180, R109Q) (Q9UBX0 95-180 R109Q): as the sequence (Q9UBX0 95-180 P111T) above, with R15Q, T17P counted along it
Sequence of VAX1 (Homo sapiens, UniProt Q5SQQ9 86-172, K157R) (Q5SQQ9 86-172 K157R): as the sequence (Q5SQQ9 86-172 T142I) above, with I57T, K72R counted along it
Sequence of VAX1 (Homo sapiens, UniProt Q5SQQ9 86-172) (Q5SQQ9 86-172): as the sequence (Q5SQQ9 86-172 T142I) above, with I57T counted along it
Sequence of ALX3 (Homo sapiens, UniProt O95076 139-225, L168V) (O95076 139-225 L168V): as the sequence (O95076 139-225 N203Q) above, with L30V, Q65N counted along it
Sequence of ALX3 (Homo sapiens, UniProt O95076 139-225, N203S) (O95076 139-225 N203S): as the sequence (O95076 139-225 N203Q) above, with Q65S counted along it
Sequence of ALX3 (Homo sapiens, UniProt O95076 139-225, L168Q) (O95076 139-225 L168Q): as the sequence (O95076 139-225 N203Q) above, with L30Q, Q65N counted along it
Sequence of ALX3 (Homo sapiens, UniProt O95076 139-225) (O95076 139-225): as the sequence (O95076 139-225 N203Q) above, with Q65N counted along it

On to CTCAATAC, for which the binding signal in the assay with HESX1 [1] is 7.27 upbm affinity estimate (log intensity, higher = more binding, comparable within an allelic series); with HESX1 [2], 7.48 upbm affinity estimate (log intensity, higher = more binding, comparable within an allelic series); in the assay with HESX1 [3], 7.22 upbm affinity estimate (log intensity, higher = more binding, comparable within an allelic series); with HESX1 [4] it was 7.29 upbm affinity estimate (log intensity, higher = more binding, comparable within an allelic series).
For the sequence CCGCCGAG, the binding signal was 6.43 upbm affinity estimate (log intensity, higher = more binding, comparable within an allelic series) with HESX1 [1]; 6.32 upbm affinity estimate (log intensity, higher = more binding, comparable within an allelic series) with HESX1 [2]; 9.67 upbm affinity estimate (log intensity, higher = more binding, comparable within an allelic series) with NKX2-6 [5]; 6.49 upbm affinity estimate (log intensity, higher = more binding, comparable within an allelic series) with HESX1 [3]; 6.43 upbm affinity estimate (log intensity, higher = more binding, comparable within an allelic series) in the assay with HESX1 [4]; 6.38 upbm affinity estimate (log intensity, higher = more binding, comparable within an allelic series) in the assay with HESX1 [6].
For the sequence ATTGATTC, the binding signal with HESX1 [1] is 7.97 upbm affinity estimate (log intensity, higher = more binding, comparable within an allelic series); with HESX1 [2], 8.12 upbm affinity estimate (log intensity, higher = more binding, comparable within an allelic series); in the assay with HESX1 [3], 7.41 upbm affinity estimate (log intensity, higher = more binding, comparable within an allelic series); with HESX1 [4], 7.74 upbm affinity estimate (log intensity, higher = more binding, comparable within an allelic series).
For the sequence CAGCTCGG, the binding signal with HESX1 [1] was 6.3 upbm affinity estimate (log intensity, higher = more binding, comparable within an allelic series); with HESX1 [2], 6.27 upbm affinity estimate (log intensity, higher = more binding, comparable within an allelic series); in the assay with NKX2-6 [7], 8.88 upbm affinity estimate (log intensity, higher = more binding, comparable within an allelic series); in the assay with HESX1 [3] it was 6.34 upbm affinity estimate (log intensity, higher = more binding, comparable within an allelic series); in the assay with HESX1 [4] it was 6.3 upbm affinity estimate (log intensity, higher = more binding, comparable within an allelic series); with NKX2-6 [8], 9.23 upbm affinity estimate (log intensity, higher = more binding, comparable within an allelic series). Moreover, the binding signal with HESX1 [6] is 6.51 upbm affinity estimate (log intensity, higher = more binding, comparable within an allelic series).
Regarding TGAGCGCA, the binding signal was 6.52 upbm affinity estimate (log intensity, higher = more binding, comparable within an allelic series) with HESX1 [1]; 6.51 upbm affinity estimate (log intensity, higher = more binding, comparable within an allelic series) in the assay with HESX1 [2]; 6.51 upbm affinity estimate (log intensity, higher = more binding, comparable within an allelic series) with HESX1 [3]; 6.49 upbm affinity estimate (log intensity, higher = more binding, comparable within an allelic series) with HESX1 [4]; 6.46 upbm affinity estimate (log intensity, higher = more binding, comparable within an allelic series) with HESX1 [6].
On to ATTAGCGA, for which the binding signal in the assay with HESX1 [1] is 9.89 upbm affinity estimate (log intensity, higher = more binding, comparable within an allelic series); in the assay with HESX1 [2], 10.1 upbm affinity estimate (log intensity, higher = more binding, comparable within an allelic series); with PROP1 [9] it was 10.2 upbm affinity estimate (log intensity, higher = more binding, comparable within an allelic series); with PROP1 [10] it was 9.94 upbm affinity estimate (log intensity, higher = more binding, comparable within an allelic series); with HESX1 [4], 8.88 upbm affinity estimate (log intensity, higher = more binding, comparable within an allelic series); in the assay with PROP1 [11], 7.4 upbm affinity estimate (log intensity, higher = more binding, comparable within an allelic series).
With CCAGCCCA, the binding signal with HESX1 [1] is 6.4 upbm affinity estimate (log intensity, higher = more binding, comparable within an allelic series); with HESX1 [2], 6.43 upbm affinity estimate (log intensity, higher = more binding, comparable within an allelic series); with HESX1 [3] it was 6.47 upbm affinity estimate (log intensity, higher = more binding, comparable within an allelic series); with HESX1 [4], 6.48 upbm affinity estimate (log intensity, higher = more binding, comparable within an allelic series); with HESX1 [6] it was 6.55 upbm affinity estimate (log intensity, higher = more binding, comparable within an allelic series).
On to CTAGGGCC, for which the binding signal was 6.49 upbm affinity estimate (log intensity, higher = more binding, comparable within an allelic series) with HESX1 [1]; 6.45 upbm affinity estimate (log intensity, higher = more binding, comparable within an allelic series) in the assay with HESX1 [2]; 7.79 upbm affinity estimate (log intensity, higher = more binding, comparable within an allelic series) with ALX3 [12]; 7.79 upbm affinity estimate (log intensity, higher = more binding, comparable within an allelic series) with ALX3 [13]; 6.47 upbm affinity estimate (log intensity, higher = more binding, comparable within an allelic series) in the assay with HESX1 [3]; 7.79 upbm affinity estimate (log intensity, higher = more binding, comparable within an allelic series) with ALX3 [14]. Further, the binding signal is 6.36 upbm affinity estimate (log intensity, higher = more binding, comparable within an allelic series) with HESX1 [4]; 7.77 upbm affinity estimate (log intensity, higher = more binding, comparable within an allelic series) with ALX3 [15]; 6.42 upbm affinity estimate (log intensity, higher = more binding, comparable within an allelic series) in the assay with HESX1 [6]; 7.79 upbm affinity estimate (log intensity, higher = more binding, comparable within an allelic series) with ALX3 [16].
For the sequence GAAAGGCC, the binding signal in the assay with HESX1 [1] is 6.41 upbm affinity estimate (log intensity, higher = more binding, comparable within an allelic series); in the assay with HESX1 [2], 6.39 upbm affinity estimate (log intensity, higher = more binding, comparable within an allelic series); with PROP1 [9] it was 6.76 upbm affinity estimate (log intensity, higher = more binding, comparable within an allelic series); with HESX1 [3] it was 6.49 upbm affinity estimate (log intensity, higher = more binding, comparable within an allelic series); with PROP1 [10], 6.79 upbm affinity estimate (log intensity, higher = more binding, comparable within an allelic series); with HESX1 [4] it was 6.47 upbm affinity estimate (log intensity, higher = more binding, comparable within an allelic series). The binding signal in the assay with PROP1 [11] was 6.75 upbm affinity estimate (log intensity, higher = more binding, comparable within an allelic series); with HESX1 [6] it was 6.63 upbm affinity estimate (log intensity, higher = more binding, comparable within an allelic series).
Consider CACGGCGC, for which the binding signal with HESX1 [1] was 6.6 upbm affinity estimate (log intensity, higher = more binding, comparable within an allelic series); in the assay with HESX1 [2] it was 6.29 upbm affinity estimate (log intensity, higher = more binding, comparable within an allelic series); with HESX1 [3], 6.5 upbm affinity estimate (log intensity, higher = more binding, comparable within an allelic series); with VAX1 [17] it was 7.16 upbm affinity estimate (log intensity, higher = more binding, comparable within an allelic series); with HESX1 [4], 6.54 upbm affinity estimate (log intensity, higher = more binding, comparable within an allelic series); with HESX1 [6], 6.57 upbm affinity estimate (log intensity, higher = more binding, comparable within an allelic series). Also, the binding signal with VAX1 [18] was 7.21 upbm affinity estimate (log intensity, higher = more binding, comparable within an allelic series); with VAX1 [19] it was 7.23 upbm affinity estimate (log intensity, higher = more binding, comparable within an allelic series).
AGATTGGG: the binding signal in the assay with HESX1 [1] is 7.4 upbm affinity estimate (log intensity, higher = more binding, comparable within an allelic series); with HESX1 [2] it was 7.61 upbm affinity estimate (log intensity, higher = more binding, comparable within an allelic series); with HESX1 [3] it was 7.3 upbm affinity estimate (log intensity, higher = more binding, comparable within an allelic series); with HESX1 [4], 7.23 upbm affinity estimate (log intensity, higher = more binding, comparable within an allelic series).
With CAGTGCCG, the binding signal was 6.35 upbm affinity estimate (log intensity, higher = more binding, comparable within an allelic series) in the assay with HESX1 [1]; 6.41 upbm affinity estimate (log intensity, higher = more binding, comparable within an allelic series) with HESX1 [2]; 6.49 upbm affinity estimate (log intensity, higher = more binding, comparable within an allelic series) with HESX1 [3]; 7.15 upbm affinity estimate (log intensity, higher = more binding, comparable within an allelic series) with VAX1 [17]; 6.42 upbm affinity estimate (log intensity, higher = more binding, comparable within an allelic series) with HESX1 [4]; 6.53 upbm affinity estimate (log intensity, higher = more binding, comparable within an allelic series) in the assay with HESX1 [6]. Besides, the binding signal is 7.27 upbm affinity estimate (log intensity, higher = more binding, comparable within an allelic series) with VAX1 [18] and 7.09 upbm affinity estimate (log intensity, higher = more binding, comparable within an allelic series) with VAX1 [19].
